From PubChem BioAssay AID493244 (The Scripps Research Institute Molecular Screening Center, 2011)
Among all 340,000 compounds or so, about 390 (0.11%) were called active. This excerpt belongs to a sample that is enriched for actives. A number with no mark means an inactive call.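 The calls were made as follows: active = inhibition above the mean inhibition of all tested compounds plus 3 SD (cut at about 17% in these data); inactive = the rest.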

Biological target: Troponin I, cardiac muscle (Homo sapiens) + Troponin T, cardiac muscle (Homo sapiens) + Troponin C, slow skeletal and cardiac muscles (Homo sapiens) (UniProt P19429+P45379+P63316)
Test: cardiac RTF calcium sensitivity inhibitors, primary screen, biochemical, IANBD-TnC fluorescence, EC70 calcium (AID 493244);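 also: assay run at fixed EC70 calcium of 1.6 mM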
Settings: IANBD-labeled cardiac RTF, Ca2+ fluorescence; at 7.15 µM; active compounds read high

Question: Which inhibition does the source give for `Cc1ccc(-c2nc3ccccc3c(=O)n2-c2ccc(Br)cn2)cc1` here?
Answer: -6.33%

Question: How did the inhibition turn out when `COc1ccc2c(c1)[C@]13CCCCC1C(C2)N(C)CC3` (stereo not given in full) was run?
Answer: -1.69%

Question: `COC1=C[C@@H]2[C@@H]3Cc4ccc(OC)c(O)c4[C@]2(CCN3C)CC1=O` was tested. Which inhibition did it give?
Answer: 19.3% (active)

Question: Which inhibition does the source give for `COC(=O)C1=C(c2ccccc2)C[C@@H]2CC[C@H]1N2C(=O)N1CCCCC1` here?
Answer: 4.81%

Question: Which inhibition does the source give for `COc1ccc2c(c1O)-c1cccc3c1[C@@H](C2)N(C)CC3` here?
Answer: 4.82%
